Bioassay records: PubChem BioAssay, National Center for Advancing Translational Sciences (NCATS)
A selection: hits, their analogues and other compounds. The true share with any hit is near 12%.
RORgamma inh – ROR gamma (mouse) transcription inhibition; P51450; Drosophila S2 Gal4-RORgamma UAS-luciferase reporter, 20 h; Potency, µM (top dose mostly 53.6 µM), for inactives: at the top dose activity change, negative = inhibition, usual class: inhibitors; actives 5.4% (n = 310,000); also: nearly all actives have a fitted effect of over 60% in size
Target sequence (P51450 whole entry, looked up, the tested form may be a part): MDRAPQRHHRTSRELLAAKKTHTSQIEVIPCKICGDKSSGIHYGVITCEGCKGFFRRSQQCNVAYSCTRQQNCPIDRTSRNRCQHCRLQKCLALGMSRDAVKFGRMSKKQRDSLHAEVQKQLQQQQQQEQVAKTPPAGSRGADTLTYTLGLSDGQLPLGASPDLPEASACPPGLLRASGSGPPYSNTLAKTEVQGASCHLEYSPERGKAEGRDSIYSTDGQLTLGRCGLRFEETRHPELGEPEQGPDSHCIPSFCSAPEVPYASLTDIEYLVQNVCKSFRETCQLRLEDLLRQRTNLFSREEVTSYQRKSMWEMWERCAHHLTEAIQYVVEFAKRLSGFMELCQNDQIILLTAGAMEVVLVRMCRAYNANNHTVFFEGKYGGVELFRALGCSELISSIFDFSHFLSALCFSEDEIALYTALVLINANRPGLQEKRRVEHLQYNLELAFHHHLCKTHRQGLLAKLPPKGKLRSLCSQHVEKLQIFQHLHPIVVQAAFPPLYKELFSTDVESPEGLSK
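Stably transfected Drosophila Schneider cells are the test system, with ROR gamma fused to Gal4 and luciferase under UAS control; luminescence is read after 20 hr of 700 uM copper sulfate induction at ambient temperature.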
Sfp PPTase inh – inhibitors of Bacillus subtilis Sfp phosphopantetheinyl transferase; Q9F4F7; Biochemical Sfp PPTase activity, qHTS; Potency, µM, for inactives: largest response in the series, negative = inhibition, usual class: inhibitors; actives 3.5% (n = 310,000); AID 1490;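 also: the enzyme is Sfp with the accession as filed and its product quenches rhodamine fluorescence; 0% = enzyme reaction without inhibitor and -100% = no enzyme wells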
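Fluorescence-quenching assay with 15 nM Sfp, 5 uM rhodamine-CoA and 12.5 uM BHQ-2-labelled ybbR peptide in pH 7.6 Hepes/MgCl2 buffer. Enzyme was pre-incubated with compound for 15 min at room temperature. Rate was taken from the 30-min fluorescence change (525/598 nm).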
PLK1 PBD inh – PLK1 (human) polo-box domain binding inhibition; P53350; Plk1 PBD binding of FITC phosphopeptide, fluorescence polarization; Potency, µM, for the others: max response, negative = inhibition, actives largely listed as inhibitors; actives 2.8% (n = 360,000); also: series mostly up to about 57 µM; nearly all actives have a fitted effect of over 65% in size
Gal4-VP16 FLuc – counter-screen for ROR gamma inhibitors: Gal4-VP16 reporter; Drosophila S2 Gal4-VP16 UAS-luciferase, luminescence, 20 h; Potency, µM (doses to about 53.6 µM), for the others: at the highest dose activity, negative = inhibition, actives largely listed as inhibitors; actives 3.5% (n = 310,000); AID 2546;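 also: Gal4-VP16 expression switched on by copper sulfate through the metallothionein promoter; nearly all actives have a fitted effect of over 50% in size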
ALDH1A1 inh – inhibitors of human aldehyde dehydrogenase 1A1; P00352; Purified ALDH1A1, NADH fluorescence, propionaldehyde substrate; Potency, µM (highest dose often 75.3 µM), for inactives: top-dose activity, negative = inhibition, actives largely listed as inhibitors; actives 7.3% (n = 220,000); active = well fitted inhibition curve with a large enough effect, not every such curve was filed as active; inconclusive = small, poorly fitted or top-dose-only effect, or another doubt; inactive = no such curve, though single readings can be large or run the other way;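 also: plate controls were no enzyme wells and a reference inhibitor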
Starred values were filed as active, the others as inactive; ? = inconclusive; . = not tested or not shown; [ ] = dose if it differs, or a comment. Unless noted, calls follow the shape of the dose curve; as a rule, active = well fitted curve in the direction sought with a large enough effect; inconclusive = small, poorly fitted or top-dose-only effect, or another doubt; inactive = no such curve, though single readings can be large; an effect the other way counts as inactive or inconclusive. Unless noted, % is scaled to controls: 0 for no effect and ±100 for the full control effect; potency is read from the fitted curve at half-maximal effect.

SMILES | RORgamma inh | Sfp PPTase inh | PLK1 PBD inh | Gal4-VP16 FLuc | ALDH1A1 inh
O=C(NC1CCCCC1)C(c1cc2c(cc1[N+](=O)[O-])OCO2)N1CCCCC1 (stereo not drawn) | -3% | -14% | . | -3% | 28µM*
CCc1ccc(/C([O-])=C(/C(=S)NCCN2CCOCC2)[n+]2ccccc2)cc1 | -4% | 45µM* | ? | 1% | ?
Cc1cc(O)cc(O)c1/C=N/NC(=O)c1ccc2c(c1)OCCO2 | . | . | -17% | . | .
O=C(NNC(=S)Nc1ccc(Br)cc1Cl)c1ccncc1 | -33% | 23% | ? | 20µM* | 18µM*
S=c1[nH]nc(-c2cc(-c3ccccc3)n[nH]2)n1/N=C/C=C/c1ccccc1 | -43% | -2% | -4% | 18% | ?
COc1ccccc1-c1cncnc1N1CCN(C)CC1 | -1% | -11% | . | 4% | 1%
O=C(NCCc1csc(-c2cccnc2)n1)c1ccc(Br)o1 | -3% | 20µM* | -25% | 13% | 22µM*
O=C(CSc1ccc2nnc(CCNS(=O)(=O)c3ccccc3)n2n1)Nc1nc2ccccc2s1 | ? | 2% | -21% | -3% | 25µM*
Cc1ccc(N2C(=O)c3ccc(C(=O)O)cc3C2=O)cc1C | -12% | -3% | -3% | ? | -9%
S=C(Nc1ccc(Cl)cc1Cl)Nc1ccccc1Oc1ccccc1 | 10µM* | ? | -5% | ? | ?
COCCn1cnnc1SCC(=O)Nc1ccc(Br)cc1F | 4% | 15% | -11% | 9% | 13µM*
Cc1ccccc1C(=O)NC(=S)Nc1ccccc1N1CCCC1 | 7.1µM* | 8% | ? | -26%[10 µM] | 25µM*
CC(=O)Oc1oc(-c2ccccc2)nc1/C=N/c1ccccn1 | -2% | ? | 9.5µM* | -5% | ?
Cc1ccc(C)c(-n2c(N)c(C(N)=O)sc2=S)c1 | 28% | -2% | -13% | -12% | -4%
COc1ccc(NC(=O)c2ccc3c(=O)n4c(nc3c2)CCCCC4)cc1 | -20% | 3% | ? | -5% | .
COC(=O)C[C@@H]1C=C[C@H](NC(=O)Nc2cc(F)ccc2F)[C@@H](CO)O1 | . | . | -24% | . | .
Cc1cc(C)n2c(NC3CCCCC3)c(CC(C)C)nc2n1 | . | . | -9% | . | .
Cc1ccc(/C=C/C2=Cc3c(sc(NC(=O)CSc4n[nH]c(N)n4)c3C#N)C(C)(C)C2)o1 | 24% | 2.5µM* | . | -3% | 0.79µM*
Cc1cc(C(=O)CSc2nnc(-c3ccccc3F)o2)c(C)n1Cc1cccs1 | -5% | 28µM* | -11% | -11% | 1%
O=C(CN1CCN(c2ccc(O)cc2)CC1)Nc1cc(S(=O)(=O)N2CCCCC2)ccc1Cl | 43% | 56µM* | 1% | -7% | 24µM*
COc1ccc(C2C(C(=O)N3CCOCC3)CCC(=O)N2c2ccc(OC)cc2)cc1 (stereo not drawn) | 14% | 4% | -3% | 2% | 14µM*
O=C1NC(=O)/C(=C\c2ccc(Br)o2)S1 | ? | ? | -22% | 15% | .
O=C(CSc1nnc(-c2ccco2)n1-c1ccccc1)NCC1CCCO1 (stereo not drawn) | 7% | 12% | 4% | 5% | .
C#CCN1C(=O)C(O)(CC(=O)c2ccc(OC)c(OC)c2)c2ccccc21 (stereo not drawn) | 17% | 17% | -8% | -2% | 0.35µM*
O=[N+]([O-])c1cccc(-c2ccc(C(=S)N3CCOCC3)o2)c1 | -11% | 20µM* | -15% | -29% | 3%
SMILES | RORgamma inh | Sfp PPTase inh | PLK1 PBD inh | Gal4-VP16 FLuc | ALDH1A1 inh
CNC(=S)NCCCCc1cnc[nH]1 | 7% | ? | . | 4% | .
O=C1CC(Sc2ncccc2C(=O)O)C(=O)N1 (stereo not drawn) | 6% | 0% | 0% | 6% | 2%
Cc1[nH]n(-c2ccccc2)c(=O)c1C=Nc1cccc2cccnc12 | 0.63µM* | -9% | -9% | 0.63µM* | -10%
NC(=O)NCCS[C@H]1CCCC[C@@H]1O | . | . | . | . | 6%[13.5 µM]
COC(=O)c1ccccc1S(=O)(=O)C(C)(C)C | 24% | 3% | 24µM* | -15% | 3%
O=C(NCC(F)(F)F)[C@H]1O[C@@H](n2ccc(=O)[nH]c2=O)[C@H](O)[C@@H]1O | . | . | -6% | . | .
CCC(C(=O)Nc1ccc(S(=O)(=O)N2CCN(C)CC2)cc1)c1ccccc1 (stereo not drawn) | . | . | -10% | . | .
COCCn1c(SCC(=O)NC(=O)NC2CCCC2)nc2ccccc2c1=O | . | . | 1% | . | .
CCc1nc2ccc(C(=O)NCC3CCCCC3)cn2c1N(C)Cc1nccs1 | . | . | -3% | . | .
CC(=O)n1nc(-c2ccc(Cl)cc2)nc1NCc1ccco1 | ? | 4% | 21µM* | -1% | 4%
CC[C@@]1(O)C(=O)OCc2c1cc1n(c2=O)Cc2cc3c([N+](=O)[O-])cccc3nc2-1 | ? | 23% | . | 0.63µM* | .
Cc1noc(C)c1CSc1nc2ccccc2c(=O)n1-c1ccccc1 | -22% | -5% | 1% | -3% | 4.5µM*
COc1c2c(c3c(c1CCC(=O)O)OC(C)(C)C=C3)OC(C)(C)C=C2 | . | . | . | . | 20%[13.5 µM]
COC(=O)C1(C)C=CC2(CCCCC2)N1C(=O)c1ccccc1 (stereo not drawn) | 10µM* | 16% | . | -4% | 4%
Cn1cccc1C(=O)N1CCC[C@@]2(CCN(C(c3ccccc3)c3ccccc3)C2)C1 | -20% | 11% | . | 1% | -6%
CCOC(=O)C(N)CSC1CC(=O)N(c2ccc(C(=O)OC)cc2)C1=O (stereo not drawn) | 3% | -11% | -13% | -3% | 7.1µM*
O=C(/C=C/c1cccc(O)c1)c1ccc(N2CCOCC2)cc1 | 3.5µM* | -3% | -5% | ? | .
O=C(c1cccc(S(=O)(=O)N2CCOCC2)c1)N(Cc1ccc(F)cc1)Cc1ccco1 | 43% | 8% | -1% | 8% | -12%
CCN1CCN(Cc2ccc(NC(=O)c3ccc(C)c(NC(=O)C(=O)c4c[nH]c5ccccc45)c3)cc2C(F)(F)F)CC1 | 13µM* | 50µM* | -9% | ? | .
Cc1ccsc1/C=N/Nc1nc2ccccc2[nH]1 | 1.4µM* | 0% | 0% | 1.4µM* | 2%
O=C(NNC(=O)c1ccc(Cl)cc1Cl)c1csc(-c2cccnc2)n1 | -45% | 8% | -9% | -15% | .
O=c1c2c(nc3c(-c4cccc5ccccc45)c[nH]n13)CCC2 | 3% | -7% | -17% | -8% | ?
CC1Cc2ccccc2N1C(=O)COC(=O)Cc1ccc(F)cc1 (stereo not drawn) | . | . | -5% | . | .
CN(O)/C=C/C(=O)c1ccc(Br)cc1 | -43% | 10% | 27µM* | 3% | 13µM*
CSC1=NSC2=NC(=O)/C(=C\c3coc4ccccc4c3=O)C(=N)N12 | 9% | -4% | 27µM* | 6% | ?
Nc1cc(=O)[nH]c(SCC(=O)N2CCCc3ccccc32)n1 | ? | 17% | -4% | 21% | ?
CCn1nnnc1NCc1ccc(N2CCCC2)cc1 | 2% | ? | 3.8µM* | -4% | 35µM*
C(=C\c1ccccc1)/C=N/Nc1nc2ccccc2s1 | 7.9µM* | -8% | -2% | ? | 4%
CC1C/C(=N/Nc2nc3ccccc3[nH]2)CC(C)(C)C1 (stereo not drawn) | 3.2µM* | -16% | -18% | 8.9µM* | ?
